The values that follow come from PubChem BioAssay AID588753 (Vanderbilt Specialized Chemistry Center, 2011).

This assay is described as follows: PubChem AID 588753. As to conditions: Ricerca radioligand binding panel, % inhibition, at 10 µM, stronger effect = higher value.

Active and inactive are the calls of the source. No rule for the calls is given here.

The term inhibition denotes the change of the read-out against control, counted positive when it falls. On to `C[C@@H](NC(=O)c1ccc(C#Cc2cccc(F)c2)cn1)C(C)(C)O`, for which the inhibition was 8% (inactive). Further, under “L-type Ca channel DHP site”, the inhibition stood at 22%. Besides, the inhibition (NMDA phencyclidine site) came out at 25%. Also, for the setting “adenosine A2a binding”, the inhibition was 12%. Besides, for the setting “adrenergic alpha1A binding”, the inhibition is 18%. Where the note is “dopamine transporter binding”, the inhibition came to 8%. Moreover, for the setting “hERG binding”, the inhibition is -2%. Where the note is “leukotriene CysLT1 binding”, the inhibition was found to be 17%. Also, under “norepinephrine transporter binding”, the inhibition turned out to be 9%. For the same compound, the inhibition (purinergic P2XY binding) was 24%. The inhibition (serotonin 5-HT2B binding) came to 36%. Further, the inhibition (serotonin transporter binding) was determined as 6%. Also, the inhibition (sigma 1 binding) is 31%.
